From PubChem BioAssay
MsrA inhibitor: bovine MsrA inhibition; 360,000 compounds, 0.75% hits; inhibition, % at 15.5 µM; purified bovine MsrA, absorbance read-out;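 also: 0% = vehicle wells with enzyme and 100% = reference inhibitor wells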
PKA-R1A act: activators of PKA-R1A complex | PKA-R1A dissociation, Cy5-IP20 fluorescence polarization; scaled: DMSO 0%, 113 µM cGMP 100% | activation, % at 11.4 µM | 340,000 compounds, 0.083% hits | P00514+P68181;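 active = percent activation above the mean of all tested compounds plus 3 SD, cut at about 19% in these data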;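 also: higher means more PKAc released from R1A so a rise in polarization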
Mot1-301 SUMO: SUMOylation pathway inhibition by Mot1-301 growth rescue. S. cerevisiae Mot1-301 growth rescue, ATP luminescence, 38.5C; percent above DMSO median, 100 means doubled. growth rescue, % at 18.8 µM. 320,000 compounds, 1% hits. AID 2716;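 active = every valid replicate shows activation above 250% relative to neutral control wells; inactive = the rest, any valid replicate at or below 250%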;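 also: OY570 slx delta 5 strain wells were the positive control but not used for scaling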
MsrA act: activators of bovine methionine sulfoxide reductase A | AID 602163 | activation, % at 10.6 µM | purified bovine MsrA, absorbance read-out | 360,000 compounds, 0.3% hits; in the data active = activation above about 7.5%;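 also: 0% = vehicle and 100% = reference activator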
PKA-R2B activ: PKA-R2B complex activation | P22694+P31323 | PKA-R2B holoenzyme dissociation, Cy5-IP20 fluorescence polarization; R2B truncated from residue 108, S112A mutant; 0% DMSO only, 100% 113 µM cGMP | activation, % at 11.4 µM | 340,000 compounds, 0.079% hits | AID 504700;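 active = activation above a cutoff set at the mean over all compounds plus 3 SD, cut at about 18% in these data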;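 also: higher means more holoenzyme dissociation and a rise in polarization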
R2B FP artifact: fluorescence polarization artifact in PKA-R2B activator counter-screen; shares compounds with PKA-R2B activ; FP artifact counterscreen; activation, % at 11.4 µM; 270 compounds, 6% hits; AID 504796; in the data active = activation above about 20%;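 also: Cy5 labelled IP20 peptide probe with compound but no PKA protein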
PKA-R2B confirm: confirmation of human PKA-R2B complex activators; shares compounds with PKA-R2B activ; fluorescence polarization, activation; activation, % at 11.4 µM; 270 compounds, 9% hits; in the data active = activation above about 19%
Target sequence (P31323 whole entry, looked up): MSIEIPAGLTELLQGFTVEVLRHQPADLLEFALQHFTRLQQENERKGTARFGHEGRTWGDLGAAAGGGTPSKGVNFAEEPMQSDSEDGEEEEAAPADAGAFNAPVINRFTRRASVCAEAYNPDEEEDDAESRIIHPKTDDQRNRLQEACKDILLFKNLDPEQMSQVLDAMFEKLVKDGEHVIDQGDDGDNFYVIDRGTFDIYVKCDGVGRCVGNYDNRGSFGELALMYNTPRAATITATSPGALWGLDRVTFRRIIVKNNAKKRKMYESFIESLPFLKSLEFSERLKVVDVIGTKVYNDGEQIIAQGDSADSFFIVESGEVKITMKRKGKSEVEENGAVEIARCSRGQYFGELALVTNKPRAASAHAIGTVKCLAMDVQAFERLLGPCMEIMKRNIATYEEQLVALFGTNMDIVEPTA
R1A FP artifact: counter-screen for PKA-R1A activators: fluorescence polarization artifacts; shares compounds with PKA-R1A act; Cy5-IP20 peptide alone, fluorescence polarization artifact counterscreen; activation, % at 11.4 µM; 280 compounds, 7% hits;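 active = mean activation over triplicate runs exceeds the adjusted cutoff derived for the parent primary screen, cut at about 19% in these data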;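 also: no PKA protein present so any polarization rise reflects compound interference; 0% = tracer peptide mix alone and 100% = mix with added PKA catalytic subunit; higher means stronger polarization artifact and likely false positive in parent screen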
PKA-R1A act conf: PKA-R1A complex activation, confirmation; shares compounds with PKA-R1A act; Cy5-IP20 fluorescence polarization, PKA-R1A holoenzyme dissociation; activation, % at 11.4 µM; 280 compounds, 9% hits; AID 504800;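 active = mean activation over replicate wells exceeds the adjusted hit threshold taken from the earlier primary screen, cut at about 20% in these data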;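 also: 0% = holoenzyme mix with DMSO only and 100% = cGMP-activated control wells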
Target sequence (P00514 whole entry, looked up): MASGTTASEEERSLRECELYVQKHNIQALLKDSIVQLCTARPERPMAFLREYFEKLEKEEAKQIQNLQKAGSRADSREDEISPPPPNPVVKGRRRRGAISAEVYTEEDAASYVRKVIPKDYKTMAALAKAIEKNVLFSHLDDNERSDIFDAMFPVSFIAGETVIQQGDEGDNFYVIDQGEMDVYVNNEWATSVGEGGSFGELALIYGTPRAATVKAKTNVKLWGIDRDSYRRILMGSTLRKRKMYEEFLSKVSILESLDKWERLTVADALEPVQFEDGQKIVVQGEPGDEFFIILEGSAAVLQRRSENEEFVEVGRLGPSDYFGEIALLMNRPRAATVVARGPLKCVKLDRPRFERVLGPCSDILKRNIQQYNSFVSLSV
MsrA conf: bovine MsrA inhibition, confirmed; shares compounds with MsrA inhibitor; purified bovine MsrA, absorbance read-out; inhibition, % at 15.5 µM; 2,300 compounds, 41% hits; AID 651822;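 also: coupled to thioredoxin reductase with NADPH and selenocystamine and DMSO as substrate; 0% = vehicle only and 100% = full effect of reference inhibitor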
Starred values were filed as active, the others as inactive; x = not tested or not shown. Compounds with a hit are over-represented: about 2% of the library has one in this group of screens. Rule as the data show it, unless noted: active = inhibition above about 4.5%; inactive = the rest.

SMILES | MsrA inhibitor | PKA-R1A act | Mot1-301 SUMO | MsrA act | PKA-R2B activ | R1A FP artifact | PKA-R1A act conf | others
C=CCNC(=O)c1ccccc1NC(=O)c1ccccc1SC | 0.1 | -3.0 | 10.5 | -10.3 | -19.6 | x | x
CCCS(=O)(=O)c1ccc(COC(=O)c2ccc(NC(C)=O)cc2)cc1 | 0.0 | 22.0* | 33.9 | -0.7 | 3.4 | -0.2 | 6.9
CCCCNc1ccc2c(c1)OC[C@@H](Cc1ccccc1)NS2(=O)=O | 0.7 | x | x | x | x | x | x
COc1ccc(C)cc1NC(=O)C1CCN(C(=O)C2CC(=O)N(c3ccc(C)cc3)C2)CC1 (stereo not given) | -0.3 | -13.5 | 5.5 | -9.0 | -2.2 | x | x
CCN(CCC(=O)Nc1cc(OC)ccc1OC)Cc1ccccc1 | -0.6 | x | x | x | x | x | x
O=S1(=O)CCOC(CO)CN1Cc1ccc(Cl)c(Cl)c1 (stereo not given) | 0.5 | 3.4 | x | -1.0 | 10.3 | x | x | R2B FP artifact=-2.6;PKA-R2B confirm=-0.8
Cc1ccc(-c2cc(C(=O)N3CCOCC3)no2)cc1 | -0.6 | 20.9* | -7.8 | -12.9 | 4.7 | 6.0 | 5.1
O=C(Nc1ccc(C(=O)O)cc1)/C(=C\c1ccco1)NC(=O)c1ccc(Br)cc1 | 5.1* | 0.4 | x | -4.9 | 23.6* | x | x | R2B FP artifact=4.0;PKA-R2B confirm=1.0;MsrA conf=3.0
Cc1ccccc1/C=N/Nc1nc2ccccc2[nH]1 | 2.4 | -2.2 | -0.6 | -9.3 | -4.3 | x | x
COc1ccc(C)cc1NC(=O)CO/N=C(\N)CC(=O)Nc1ccccc1OC | 0.1 | 19.9* | -5.4 | -3.5 | 4.3 | 2.6 | 0.6
Cc1cc(N=O)no1 | -0.8 | x | x | x | x | x | x
CCOC(=O)C1CCN(C(=O)c2cc(COc3ccc(F)cc3F)on2)CC1 | -0.5 | 10.9 | -6.7 | -1.5 | 20.0* | x | x | R2B FP artifact=3.2;PKA-R2B confirm=5.8
O=C(/C=C/c1ccccc1)Nc1cccc(C(=O)NC2CC2)c1 | 0.6 | 18.6* | x | -3.0 | 1.4 | 3.3 | 5.4
COC(=O)N(C)C[C@H]1OCc2cn(nn2)CCCC(=O)N([C@H](C)CO)C[C@@H]1C | 0.6 | x | x | x | x | x | x
COc1ccc(N(CC(=O)NCCSc2ccccn2)S(=O)(=O)c2ccccc2)cc1OC | 0.9 | 20.7* | -17.0 | -2.6 | 4.8 | 1.2 | 0.8
CN(C)c1nc(N2CCN(c3ccccc3)CC2)c(C#N)c(=O)o1 | -0.5 | -7.6 | 9.1 | 0.9 | -2.1 | x | x
O=c1[nH]cnc2nc(-c3ccccc3)c(-c3ccccc3)nc12 | 0.8 | 4.1 | -2.3 | -1.2 | 5.3 | x | x
Cc1ccccc1NC(=O)CCS(=O)(=O)c1ccc(Br)s1 | 0.0 | 5.9 | 5.1 | 0.8 | 19.0* | x | x | R2B FP artifact=-0.8;PKA-R2B confirm=-0.2
O=C(NCc1ccc2c(c1)OCO2)c1ccc2c(c1)S(=O)(=O)c1ccccc1C2=O | -0.2 | 21.8* | 8.4 | -1.1 | -6.8 | -1.9 | -1.8
COc1ccccc1-c1nc(-c2ccncc2)no1 | -0.9 | -11.7 | 20.9 | 0.7 | -6.8 | x | x
CN(c1cccnc1)c1ccc(NC(=O)Cc2c[nH]c3ccccc23)cc1-c1ccc(F)c(F)c1 | 0.5 | x | x | x | x | x | x
COc1cccc2c1C(=O)C=C(C)C2=O | 0.3 | -12.9 | 30.0 | 4.0 | 9.7 | x | x
COc1ccc(CN(C2CCCC2)S(=O)(=O)c2cc(Br)ccc2Br)c(OC)c1 | 0.2 | x | x | x | x | x | x
Cc1ccc(S(=O)(=O)n2cnc(C)c2)cc1 | -0.8 | 19.9* | -18.0 | -12.6 | 3.8 | 3.0 | 2.8
C=C1c2ccccc2O[C@H](C(=O)OCC)[C@@H]1C1CCCCC1 | -0.4 | 2.1 | x | 4.7 | -5.0 | x | x
SMILES | MsrA inhibitor | PKA-R1A act | Mot1-301 SUMO | MsrA act | PKA-R2B activ | R1A FP artifact | PKA-R1A act conf | others
CCCC1Nc2ccc(C(=O)O)cc2C2C=CCC12 (stereo not given) | x | 22.9* | 138.3 | 3.0 | 19.3* | 21.4* | 23.9* | R2B FP artifact=21.4*;PKA-R2B confirm=19.9*
CC(=O)NS(=O)(=O)c1ccc(N=NN2CCCCC2)cc1 | 2.0 | -5.1 | 9.9 | -1.1 | -9.1 | x | x
Cc1ccccc1COc1ccc2oc(C)c(C(=O)O)c2c1 | -0.9 | 43.2* | -32.1 | -0.4 | 41.9* | 59.6* | 67.2* | R2B FP artifact=59.6*;PKA-R2B confirm=69.7*
COc1ccc2oc(C(=O)OCC(=O)Nc3ccc(NC(C)=O)cc3)c(C)c2c1 | -0.1 | 20.1* | -2.4 | -3.1 | 24.7* | 8.2 | 13.4 | R2B FP artifact=8.2;PKA-R2B confirm=12.9
CCOc1ccc(NC(=O)CN(C)C(=O)CCNC(=O)c2ccco2)cc1OCC | -1.7 | 18.7* | -9.9 | -3.4 | 11.6 | 0.2 | 0.8
CCOc1ccccc1Nc1nc(N)nc(CSc2nncn2C)n1 | 1.0 | 20.8* | -1.2 | -2.1 | 10.8 | 0.1 | 2.6
COc1ncnc2c1oc1nc(CC(C)C)c3c(c12)CC(C)(C)OC3 | 1.4 | 19.8* | -6.0 | -4.3 | 10.1 | 0.8 | 3.3
O=C(O)c1ccccc1C(=O)Nc1cccc([N+](=O)[O-])c1 | 0.2 | -3.3 | 21.7 | -3.2 | -1.1 | x | x
CC(=O)Nc1ccc(S(=O)(=O)N2CCc3cc4c(cc3C2C)OCCCO4)cc1 (stereo not given) | 0.0 | 21.3* | 57.7 | -3.2 | 12.9 | 1.8 | -0.4
Oc1ccc(/C=N/Nc2ncnc3nc[nH]c23)cc1 | 6.9* | -4.3 | -1.5 | -6.5 | 22.1* | x | x | R2B FP artifact=1.5;PKA-R2B confirm=-4.7;MsrA conf=5.6*
CCC1=NN2C(=N)/C(=C/c3ccc(OS(=O)(=O)c4ccccc4)cc3)C(=O)N=C2S1 | x | 22.1* | -7.1 | 1.6 | 28.9* | 22.8* | 28.5* | R2B FP artifact=22.8*;PKA-R2B confirm=22.8*
Cn1c(NCc2ccncc2)nc2cc(-c3ccsc3)sc2c1=O | 0.2 | x | x | -4.4 | x | x | x
CS(=O)(=O)c1ccc2nc(NC(=O)CN3CCN(Cc4ccccc4)CC3)sc2c1 | -1.2 | -6.0 | -4.9 | -1.4 | -5.5 | x | x
C[C@H]1COc2cc(NCCCN3CCOCC3)ccc2S(=O)(=O)N1 | -0.4 | x | x | x | x | x | x
CCOC(=O)c1nnn(-c2ccccc2C#N)c1C | -1.5 | 20.0* | x | -1.9 | 0.6 | -0.7 | -0.7
C#CCN(Cc1ccco1)C(=O)c1nnc2c3ccccc3n(S(=O)(=O)c3ccc(C)cc3)c2n1 | -0.8 | x | x | x | x | x | x
C[C@H]1CN([C@@H](C)CO)C(=O)CCCn2nncc2CO[C@@H]1CN(C)C(=O)Nc1ccccc1F | -0.9 | x | x | x | x | x | x
O=c1c(Cl)c(NCc2ccccc2Cl)cnn1C12CC3CC(CC(C3)C1)C2 | 0.2 | 18.6* | -25.2 | -5.4 | 15.0 | 0.4 | -0.6
